“And” between values parts separate entries of the source, which are not always exact repeats. Equal entries are not always repeated. Structures can show the parent of a compound that is named as a salt.
Legend:
Assay in all cases: cell viability relative to vehicle control; higher = less cytotoxic
Conditions in all cases: 10 µM
K562 = tested on: K562
Outline: (§1)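 After removal of identity-inconsistent compounds, the Selleck bioactive, kinase and epigenetic probe libraries were screened on CRISPR-edited mutant clones and isogenic wild-type clones of four leukaemia lines. Plates were 384-well, each well holding 2000 cells in 50 µL medium and receiving a single 10 µM acoustically dispensed dose. CellTiter-Glo luminescence was read 48 h later, after the supernatant was taken off. Genedata Screener was used to express viability as percent of the on-plate vehicle control.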

MARIMO = tested on: MARIMO
Outline: as §1

MOLM14 = tested on: MOLM14
Outline: as §1

OCI-AML2 = tested on: OCI-AML2
Outline: as §1

Row | Structure (SMILES) | cell viability (K562; SRSF2 genotype: SRSF2 P95H/wt) | cell viability (K562; SRSF2 genotype: SRSF2 wt/wt) [%] | cell viability (MARIMO; SRSF2 genotype: SRSF2 P95H/wt) [%] | cell viability (MARIMO; SRSF2 genotype: SRSF2 wt/wt) [%] | cell viability (MOLM14; SRSF2 genotype: SRSF2 P95H/wt) [%] | cell viability (MOLM14; SRSF2 genotype: SRSF2 wt/wt) [%] | cell viability (OCI-AML2; SRSF2 genotype: P95H/wt) [%] | cell viability (OCI-AML2; SRSF2 genotype: wt/wt) [%]
1 | CN1C(N)=N[C@](C)(c2cc(NC(=O)c3ccc(F)cn3)ccc2F)CS1(=O)=O [Verubecestat (MK-8931) Trifluoroacetat] | 97.5% and 98.8% | 96.9 | 98.1 | 108 | 95.8 | 102 | 99.8 | 107
2 | Cc1c(NC(=O)OC[C@@H]2COCCN2)cn2ncnc(Nc3ccc4c(cnn4Cc4cccc(F)c4)c3)c12 | 75.3% and 73.2% | 71.7 | 76.4 | 79.8 | 63.8 | 69.6 | 68.7 | 64.8
3 | O=C(O)c1ccccc1-c1c2cc(Br)c(=O)c(Br)c-2oc2c(Br)c(O)c(Br)cc12 [Eosin Y Disodium] | 97.2% and 95.8% | 90.1 | 96 | 92.8 | 85.3 | 93.6 | 91.7 | 93.4
4 | Cc1[nH]c(/C=C2\C(=O)Nc3ccc(F)cc32)c(C)c1C(=O)NCCN1CCCC1 [Toceranib phosphate] | 97.4% and 103% | 94.5 | 64 | 53.4 | 5.66 | 7.09 | 11.6 | 19.6
5 | Nc1nc(N)nc(-c2cc(Cl)ccc2Cl)n1 [Irsogladine] | 95.2% and 105% | 97.1 | 102 | 113 | 101 | 103 | 108 | 101
6 | Oc1ccc(Nc2nc(-c3ccc(Cl)cc3)cs2)cc1 | 49.4% and 65.5% | 66.4 | 38.8 | 36.5 | 40.9 | 39.6 | 42.1 | 42.1
7 | N[C@@H](Cc1cc(I)c(O)c(I)c1)C(=O)O [3,5-Diiodotyrosine Dihydrate] | 94.2% and 94.5% | 97.4 | 97 | 102 | 96.6 | 99.9 | 100 | 102
8 | CC[C@@H]1C(=O)N(C)c2cnc(Nc3ccc(C(=O)N[C@H]4CC[C@H](N5CCN(CC6CC6)CC5)CC4)cc3OC)nc2N1C(C)C [BI6727 (Volasertib)] | 3.41% and 6.94% | 9.46 | 12.2 | 16.7 | 3.23 | 0.61 | 4.52 | 11.5
9 | COc1cc2c(=O)c(-c3ccc(O)cc3)coc2cc1O [Glycitein] | 97.5% and 92.1% | 102 | 95.4 | 90.8 | 93.7 | 98.1 | 90.3 | 82.3
10 | O=c1[nH]c(=O)n(C2CCCO2)cc1F (stereo not given) | 107% and 105% | 103 | 96.4 | 108 | 99.7 | 104 | 93.9 | 105
11 | CC1=C[C@H](O)CC(C)(C)[C@H]1/C=C/C(C)=C/C=C/C(C)=C/C=C/C=C(C)/C=C/C=C(C)/C=C/C1=C(C)C[C@@H](O)CC1(C)C [lutein] | 99.5% and 98.9% | 95.8 | 88.7 | 100 | 88.8 | 110 | 103 | 107
12 | O=c1ccc2cc(O)ccc2o1 [6-Hydroxycoumarin] | 99.5% and 104% | 102 | 99 | 90.9 | 104 | 101 | 97.9 | 99
13 | CCN(CC)CCOC(=O)C(c1ccccc1)c1ccccc1 [Adiphenine HCl] | 97.9% and 89.7% | 85.9 | 85.1 | 96.3 | 89 | 94.3 | 92.4 | 81.1
14 | OC[C@@H](O)[C@@H](O[C@@H]1O[C@H](CO)[C@H](O)[C@H](O)[C@H]1O)[C@H](O)[C@@H](O)CO [Lactitol] | 101% and 92.3% | 98.9 | 94.4 | 100 | 99.8 | 101 | 91 | 95.1
15 | Cc1cc(Nc2nc(N[C@@H](C)c3ccc(F)cc3)c(C#N)cc2F)n[nH]1 | 53.7% and 73% | 75.5 | 30.6 | 33.4 | 1.75 | 3.5 | 6.13 | 15.8
16 | CO[C@H]1C(=O)[C@]2(C)[C@@H](OC)C[C@H]3OC[C@@]3(OC(C)=O)[C@H]2[C@H](OC(=O)c2ccccc2)[C@]2(O)C[C@H](OC(=O)[C@H](O)[C@@H](NC(=O)OC(C)(C)C)c3ccccc3)C(C)=C1C2(C)C [Cabazitaxel (Jevtana)] | 24.8% and 36.9% | 36.7 | 7.53 | 5.43 | 8.88 | 4.79 | 7.39 | 16
17 | C[C@H]1CO[C@@H]2Cn3cc(C(=O)NCc4ccc(F)cc4F)c(=O)c(O)c3C(=O)N12 | 84.6% and 81.9% | 71.5 | 90.2 | 95.4 | 92.8 | 88.8 | 83.9 | 86.6
18 | Cc1nnc(NS(=O)(=O)c2ccc(N)cc2)s1 [Sulfamethizole (Proklar)] | 109% and 97.9% | 104 | 107 | 106 | 100 | 107 | 108 | 111
19 | CCN(C(=O)c1c(O)c2c(Cl)cccc2n(C)c1=O)c1ccccc1 | 98.8% and 96.5% | 96.4 | 92.4 | 99.1 | 84.1 | 93.4 | 87.9 | 99.8
20 | COc1cnc(NS(=O)(=O)c2ccc(N)cc2)nc1 [Sulfameter (Bayrena)] | 98.4% and 101% | 98.9 | 106 | 96 | 105 | 102 | 115 | 99

Row | Structure (SMILES) | cell viability (K562; SRSF2 genotype: SRSF2 P95H/wt) | cell viability (K562; SRSF2 genotype: SRSF2 wt/wt) [%] | cell viability (MARIMO; SRSF2 genotype: SRSF2 P95H/wt) [%] | cell viability (MARIMO; SRSF2 genotype: SRSF2 wt/wt) [%] | cell viability (MOLM14; SRSF2 genotype: SRSF2 P95H/wt) [%] | cell viability (MOLM14; SRSF2 genotype: SRSF2 wt/wt) [%] | cell viability (OCI-AML2; SRSF2 genotype: P95H/wt) [%] | cell viability (OCI-AML2; SRSF2 genotype: wt/wt) [%]
21 | O=C(Nc1ccccc1-c1cn2c(CN3CC[C@@H](O)C3)csc2n1)c1ccc2ccccc2c1 | 23.9% and 46% | 39.3 | 57.1 | 65 | 72.4 | 80.5 | 65.3 | 64.4
22 | CC(C)(O)CC[C@@H](O)[C@](C)(O)[C@H]1CC[C@@]2(O)C3=CC(=O)[C@@H]4C[C@@H](O)[C@@H](O)C[C@]4(C)[C@H]3CC[C@]12C [20-Hydroxyecdysone] | 104% and 98.5% | 102 | 109 | 107 | 106 | 106 | 101 | 111
23 | Nc1ncnc2c1ncn2C1OC(COP(=O)(O)OP(=O)(O)O)C(O)C1O (stereo not given) | 111% and 110% | 107 | 91.2 | 90.7 | 101 | 95 | 96.3 | 99.9
24 | NCCOc1ccc(Cl)cc1C(=O)Nc1ccc([N+](=O)[O-])cc1Cl | 29.7% and 24.1% | 23.4 | 35.4 | 37.5 | 21.3 | 14.6 | 4.88 | 14.7
25 | Nc1ncnc2c1c(I)cn2C1OC(CO)C(O)C1O (stereo not given) [5-Iodotubercidin] | 4.74% and 10.8% | 6.66 | 12.2 | 5.58 | 0.78 | 0.42 | 2.92 | 13.1
26 | C/C=C/C=C/C(=O)O [Sorbic acid] | 92.4% and 92.8% | 92.6 | 90.7 | 99.1 | 99.3 | 101 | 106 | 106
27 | Nc1nc(=O)[nH]c2c1ncn2[C@@H]1O[C@H](CO)[C@@H](O)[C@H]1O [Isoguanosine] | 101% and 98.5% | 98.7 | 94.7 | 97.7 | 93.3 | 96.8 | 106 | 91.8
28 | COc1ccc2cc(-c3nc(-c4ccc([S+](C)[O-])cc4)[nH]c3-c3ccncc3)ccc2c1 (stereo not given) [Tie2 kinase inhibitor] | 79% and 60.2% | 93.8 | 88.6 | 95.9 | 101 | 94.6 | 78.5 | 84.3
29 | NC(=O)[C@H](CCCN=C(N)CCl)NC(=O)c1ccccc1 [Cl-amidine] | 101% and 98% | 95.7 | 101 | 97.2 | 98.4 | 99 | 111 | 102
30 | Nc1ncnc2c1C(=O)N(c1ccc([C@H]3CC[C@H](CC(=O)O)CC3)cc1)CCO2 | 107% and 104% | 110 | 105 | 107 | 105 | 105 | 108 | 123
31 | Cc1ncc(Cl)cc1NCc1ccc(C(=O)N[C@@H](CC2CCCC2)C(=O)NC2CC2)s1 | 82.9% and 83.4% | 82.1 | 76.2 | 94 | 65 | 66.1 | 72.9 | 71.3
32 | CN(C/C=C/C#CC(C)(C)C)Cc1cccc2ccccc12 [Terbinafine hydrochloride (Lamisil)] | 88.5% and 88.7% | 90.3 | 87.8 | 105 | 86.8 | 99.9 | 87.4 | 97.6
33 | CCN1CCCC1CNC(=O)c1cc(S(=O)(=O)CC)c(N)cc1OC (stereo not given) [Amisulpride] | 104% and 101% | 105 | 102 | 107 | 109 | 108 | 109 | 110
34 | Cc1c(CN2CCC(Nc3ncnc4sc(CC(F)(F)F)cc34)CC2)ccc2[nH]c(C#N)cc12 | 3.04% and 4.05% | 17.5 | 42.9 | 41.7 | 4.02 | 3.33 | 0.4 | 9.25
35 | C[C@H]1C[C@H]2[C@@H]3CCC4=CC(=O)C=C[C@]4(C)[C@@]3(F)[C@@H](O)C[C@]2(C)[C@@]1(O)C(=O)CO [Betamethasone (Celestone)] | 92.1% and 85.8% | 89.5 | 86.1 | 98.4 | 92.8 | 86 | 84.4 | 108
36 | C/C=C(/C)C(=O)OC(C)(C)[C@@H]1Cc2c(ccc3ccc(=O)oc23)O1 [Columbianadin] | 99.8% and 97.1% | 99.2 | 87.8 | 86.5 | 102 | 98.4 | 72.8 | 77.5
37 | Cc1ccc(C=O)o1 [5-Methyl furfural] | 104% | 95.7 | 99.8 | 94.2 | 99.1 | 101 | 103 | 103
38 | CC(C)(O)C1CCC(C)(C2C(O)CC3(C)C4CC(O)C5C(C)(C)C(O)CCC56CC46CCC23C)O1 (stereo not given) [Cyclogalegenol] | 93.6% and 88.3% | 89.8 | 93.5 | 104 | 94 | 95.7 | 97.4 | 103
39 | COc1cc2c(Nc3ccc(NC(=O)c4ccccc4)cc3)ncnc2cc1OCCCN1CCOCC1 | 67.2% and 92% | 79.4 | 62.5 | 72 | 17.9 | 10.3 | 16.4 | 22.1
40 | CN(C)C/C=C/C(=O)Nc1ccc(C(=O)Nc2cccc(Nc3ncc(Cl)c(-c4c[nH]c5ccccc45)n3)c2)cc1 | 12.4% and 22.2% | 16.8 | 0.73 | 1.23 | 0.23 | 0.21 | 0.37 | 0.63

— the supplement of paper PMC10981050
